# VP16 counter: VP16 counterscreen qHTS for inhibitors of ROR gamma transcriptional activity. Potency, µM (series often up to 53.6 µM), most hits filed as inhibitors. AID 2546, 2010. 3.5% of 310,000 active. Drosophila S2 Gal4-VP16 UAS-luciferase, luminescence, 20 h;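 also: Gal4-VP16 expression switched on by copper sulfate through the metallothionein promoter; nearly all actives have a fitted effect of over 50% in size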
# DT40 TDP1 CPT: qHTS for Inhibitors of human tyrosyl-DNA phosphodiesterase 1 (TDP1): qHTS in cells in presence of CPT; 12% of 420,000 active; Potency, µM (top dose mostly 46.2 µM), usual class: inhibitors; chicken DT40 Tdp1-/-;hTDP1 cells + 20 nM CPT, ATP luminescence, 48 h; also: nearly all actives have a fitted effect of over 55% in size
#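 Chicken DT40 Tdp1-/- cells stably complemented with human TDP1 were seeded at 400 cells/well in medium containing 20 nM camptothecin, exposed to pin-transferred compounds, and grown at 37 °C for at least 48 hr. Viability was read as ATP luminescence.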
# IL-1B inflam inh: qHTS for Inhibitors of Inflammasome Signaling: IL-1-beta AlphaLISA Primary Screen; THP-1 LPS/ATP IL-1B secretion, AlphaLISA, 16 h; hits give low values; 4.7% of 360,000 active; activity change, % at 57.5 µM; in the data active = activity change below about -50%; inconclusive = mostly about -30% to -49%
#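 THP-1 cells pretreated 1 hr with compounds (up to 57.5 uM final), then stimulated with LPS (250 ng/mL final) plus ATP (1.25 mM final); secreted IL-1B measured by AlphaLISA after 16 hr, decreased signal indicating inhibition.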
# RORg inh: qHTS for inhibitors of ROR gamma transcriptional activity. 5.4% of 310,000 active. Potency, µM (series often up to 53.6 µM), usual class: inhibitors. Nuclear receptor ROR-gamma (Mus musculus), P51450. Drosophila S2 Gal4-RORgamma UAS-luciferase reporter, 20 h; also: nearly all actives have a fitted effect of over 60% in size
# Target sequence (P51450 whole entry, looked up, the tested form may be a part): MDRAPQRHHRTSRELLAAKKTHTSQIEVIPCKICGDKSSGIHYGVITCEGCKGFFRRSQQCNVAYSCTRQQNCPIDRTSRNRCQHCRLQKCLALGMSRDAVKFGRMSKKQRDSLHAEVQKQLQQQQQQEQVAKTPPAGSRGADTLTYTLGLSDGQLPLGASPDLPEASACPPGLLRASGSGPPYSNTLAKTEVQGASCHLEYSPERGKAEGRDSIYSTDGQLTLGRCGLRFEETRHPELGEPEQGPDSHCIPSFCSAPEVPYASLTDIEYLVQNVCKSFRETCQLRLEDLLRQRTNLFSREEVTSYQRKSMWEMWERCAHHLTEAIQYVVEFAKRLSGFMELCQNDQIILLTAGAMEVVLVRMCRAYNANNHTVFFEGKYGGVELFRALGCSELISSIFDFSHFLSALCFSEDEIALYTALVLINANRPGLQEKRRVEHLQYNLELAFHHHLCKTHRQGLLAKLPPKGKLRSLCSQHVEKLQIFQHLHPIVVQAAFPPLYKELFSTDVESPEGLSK
#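 In this cell-based reporter format, copper sulfate (700 uM final) drives Gal4–ROR gamma fusion expression from a metallothionein promoter in Drosophila Schneider cells; compounds preincubated 1 hr, reporter read after 20 hr at ambient temperature.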
# TDP1 cell noCPT: qHTS for Inhibitors of human tyrosyl-DNA phosphodiesterase 1 (TDP1): qHTS in cells in absence of CPT. 15% of 420,000 active. DT40 Tdp1-/- hTDP1 cells, no CPT, ATP luminescence, 48 h. Potency, µM (highest dose often 46.2 µM), hits mostly inhibitors; also: nearly all actives have a fitted effect of over 55% in size
#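 Readout: luminescence from CellTiter-Glo after 30 min in the dark at RT. Cells: DT40 Tdp1-/- with stable hTDP1, 400/well. Exposure: compounds alone, ≥48 hr, 37 °C.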
# ELG1 repair inh: qHTS screen for small molecules that inhibit ELG1-dependent DNA repair in human embryonic kidney (HEK293T) cells expressing luciferase-tagged ELG1 | HEK293T ELG1-luciferase reporter, luminescence, 16 h; DNA damage induced by 5-fluorouridine | Potency, µM (doses to about 46.1 µM), actives largely listed as inhibitors | 2.3% of 330,000 active | AID 504467, 2011; also: nearly all actives have a fitted effect of over 55% in size
#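 Overnight (16 hr) co-exposure of 2,000 cells/well to 5-fluorouridine and compound at 37 °C preceded detection. Luciferase was quantified via ONE-Glo luminescence; loss of signal denotes inhibition.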
# A number is an active result; . = inactive; ? = inconclusive; / = no result shown; ! = a repeat was not active; [ ] = dose if it differs, or a comment. Sampled rows, rich in hits. Any-hit rate of the full collection: about 21%. Unless noted, calls follow the shape of the dose curve; as a rule, active = well fitted curve in the direction sought with a large enough effect; inconclusive = small, poorly fitted or top-dose-only effect, or another doubt; inactive = no such curve, though single readings can be large; an effect the other way counts as inactive or inconclusive.
SMILES,VP16 counter,DT40 TDP1 CPT,IL-1B inflam inh,RORg inh,TDP1 cell noCPT,ELG1 repair inh
C/C(=N/NC(=O)c1ccc(C)s1)c1cccc(NC(=O)COc2ccc(Cl)cc2C)c1,.,?,.,.,?,.
Cc1cc(N2CCOCC2)nc2ccc(NC(=O)C3CCCCC3)cc12,/,13µM,/,/,10µM,/
O=C(NCCN1C(=O)S/C(=C\c2ccc(F)cc2)C1=O)c1cccc(S(=O)(=O)N2CCOCC2)c1,.,23µM,.,.[10 µM],16µM,?
COc1cc(CCC(=O)NCc2ccc3c(c2)CCN3C(=O)c2ccccc2)cc(OC)c1OC,/,.,/,/,.,/
Cc1cccc(N2CCN(CC(O)COc3ccccc3)CC2)c1 (centres undefined),/,.,.,/,.,/
O=C(O)c1ccccc1-c1ccc(C(F)(F)F)cc1,.,.,/,.,.,/
CCCCN1C(=O)C(CC(=O)NCc2cccs2)CC(C(=O)N(C(C)C)C(C)C)=C1C (centres undefined),/,.,.,/,.,/
O=C(NCC(=O)N1CCN(Cc2ccc3c(c2)OCO3)CC1)c1ccccc1F,/,.,.,/,.,.
Cc1cc2nc3c(=O)n(CCc4ccccc4)c(=O)[nH]c3nc2cc1N,.,.,?,?,20.6µM,.
C=CCc1cccc(C2NC(C(=O)O)CCC2C)c1 (centres undefined),.[10 µM],/,/,.[10 µM],/,/
CCCCc1ncc(CN2CCC(n3nccc3NC(=O)c3ccccc3Cl)CC2)[nH]1,.,.,.,.,.,10µM
COc1ccc(-c2cccc(NC(=O)c3ccco3)c2)nn1,/,?,.,/,25.9µM,?
CCOC(=O)C1=C(C)C/C(=N\NC(=O)c2ccccc2O)CC1,10µM,8.2µM,.,5µM,?,?
COc1ccc(NC(=O)COc2ccc(/C=C/c3cccc[n+]3C)cc2OC)cc1,.,.,.,.,.,.
COc1ccc(-n2nc(C(=O)N3CCN(c4ccc(F)cc4)CC3)c3ccccc3c2=O)c(OC)c1,.,?,.,.,?,9.2µM
O=c1c2ccccc2[nH]c(=S)n1Cc1cccs1,3.2µM,.,.,1.6µM,.,.
Cc1cc(C(=O)Nc2sc(C)c(-c3ccc(F)cc3)c2C(N)=O)no1,.,.,.,.,.,?
COc1ccc(C(=O)NCc2ccccc2)cc1Br,.,.,.,.,.,.
Cc1c(C)c2c(c(C)c1OC(=O)CCC(=O)O)CC[C@@](C)(CCC[C@H](C)CCC[C@H](C)CCCC(C)C)O2,.,.,/,.,?,/
OCc1nc2ccccc2n1CCCCOc1ccccc1,/,?,.,/,?,/
CC(C)c1c(C(=O)NCCN2CCOCC2)cnn1-c1nccc(-c2ccco2)n1,/,.,/,/,.,/
Cc1noc(C)c1C(=O)N1CCC2(CCCN(C(=O)NC(C)C)C2)CC1,.,.,/,.,.,/
COc1ccccc1C(=O)NNC(=O)c1ccc(F)cc1,.,.,.,.[10 µM],.,?
CCc1ccc(C(=O)Nc2ccc3nc(C)ccc3c2)cc1,.,?,?,.,?,?
Cc1ccccc1NC(=O)Cn1cc(S(=O)(=O)c2ccccc2)c(=O)c2ccccc21,/,.,/,/,.,/
SMILES,VP16 counter,DT40 TDP1 CPT,IL-1B inflam inh,RORg inh,TDP1 cell noCPT,ELG1 repair inh
COc1ccccc1N1CCN(C(=O)c2cccc(S(=O)(=O)N3c4ccccc4CC3C)c2)CC1 (centres undefined),/,23.1µM,/,/,?,/
Cc1ccc(C(=O)Nc2cc3ccccc3oc2=O)cc1,?,2.06µM,.,1.58µM,3.66µM,?
Cc1cc(C)cc(C(O)c2ncc(-c3ccccc3C)[nH]2)c1 (centres undefined),/,?,.,/,?,/
CCn1c2ccccc2nc2cc3c(cc21)c(Cl)c(=O)c1ccccc13,/,8.2µM,.,/,5.8µM,/
COc1cc(/C=N\NC(=O)C(C)(C)O)ccc1OC/C=C/c1ccccc1,?,?,.,35.5µM,.,.
CCOC(=O)c1c(NC(=O)CCS(=O)(=O)c2ccccc2)sc2c1CCN(C)C2,.,16.4µM,.,.,16.4µM,.
CCC(C(=O)Nc1ccc(C(C)=O)cc1)n1c(C)c2cnn(-c3ccccc3)c(=O)c2c1C (centres undefined),/,23.1µM,/,/,?,/
CCOc1ccc(C(C)NC(=S)NCc2ccc(Cl)cc2)cc1 (centres undefined),12.6µM,?,.,0.794µM,?,?
CCCCNC(=S)N1CCN(C(c2ccccc2)c2ccccc2)CC1,?,?,.,3.2µM,?,21µM
Cc1ccc(CCNc2ncnc(Cl)c2N)cc1,/,0.46µM,.,/,0.52µM,/
Cn1c(N/N=C/c2cc3ccccc3nc2Cl)nc2ccccc21,1.3µM,3.3µM,.,1.1µM,2.6µM,?
OC(c1ccc(Cl)c(F)c1)c1ncc(-c2ccc(F)cc2)[nH]1 (centres undefined),/,?,.,/,.,/
COc1ccccc1NC(=O)N1CCC(CN2CCc3ccccc3C2)CC1,/,.,/,/,.,/
CC1Cc2ccccc2N1S(=O)(=O)c1cccc(C(=O)c2nccn2C)c1 (centres undefined),.,.,.,.,.,?
C/C(=N\NC(=O)c1ccc(C)cc1C)c1ccc2c(c1)Nc1ccccc1S2,.,?,.,.,16µM,?
Cc1ccc(NCC(=O)N/N=C\c2ccc[nH]2)cc1,?,.,.,6.3µM,.,.
CCc1ccc(-c2csc(NC(=O)C3CC(=O)N(c4ccc5c(c4)OCCO5)C3)n2)cc1 (centres undefined),.,16.4µM,.,?,16.4µM,?
Cc1ccc(CN(Cc2cc3cccc(C)c3[nH]c2=O)C(=S)NCCCN(C)C)cc1,.,?,-77.5,.,?,.
CCOCCN1CCN(c2c3c(nc4cc(-c5ccc(F)cc5)nn24)CCC3)CC1,.,?,.,.,16µM,?
Cc1ccc(-c2nc(S(=O)(=O)c3ccc(C)cc3)c(N3CCCCC3)o2)cc1,/,6.51µM,/,/,7.31µM,/
COc1cc([N+](=O)[O-])cc(/C=N/NC(=O)Cn2nc(C)cc2C)c1O,?,?,.,?,23.1µM,.
Cc1oc2ccc(O)c(CN(C)Cc3ccccc3)c2c1C(=O)Nc1ccccc1,/,9.2µM,/,/,8.2µM,/
Cc1ccc(-n2c(C)c3c(C)nnc(C)c3c2C)cc1C,.,14.6µM,?,?,14.6µM,.
CN(C)S(=O)(=O)N1CCN(CC(O)COc2ccc3cc(Br)ccc3c2)CC1 (centres undefined),.,14.6µM,.,.,8.2µM,23.1µM
CCCc1nc2oc3c(NCC4CCCO4)ncnc3c2c2c1COC(C)(C)C2 (centres undefined),.,29µM,.,.,?,.

# Source: PubChem (National Center for Advancing Translational Sciences (NCATS))
